Measurements reported in PubChem BioAssay.
Calls of active or inactive are those of the source.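 How the source made its calls, unless noted: active means inhibition of the reporter signal at or above 50%; inactive means inhibition below 50%.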

Key:
[1] = inhibitors of TNFa-induced NFkB p65 translocation, primary screen, imaging, HUVEC, MLSMR starter and 10KST1 sets (AID 438;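 active means inhibition above 20% together with a positive visual image hit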;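 further: compound added about 3h40 before a 20 min TNFalpha stimulation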;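 on inhibition: signal is the nuclear over cytoplasmic p65 intensity ratio per well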); conditions: HUVEC TNFa-induced p65 nuclear translocation; cell count: measured here: nuclei count (cytotoxicity indicator), at 2.08 µM; inhibition: at 2 µM, stronger effect = higher value, 0% TNFa-plus-vehicle, 100% no-TNFa wells
[2] = inhibitors of mutant huntingtin aggregation, primary screen, imaging, exon1htt(103Q)mCFP cells, high-content imaging (AID 483;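 active means visual image review flags a hit and inhibition of aggregation exceeds 20%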;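 further: compound exposure lasted 3 days before fixation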;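 on nuclei count: percent of the per-plate median nuclei count of sample wells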); conditions: exon1htt(103Q)mCFP cell line, aggregate imaging, at 2 µM; inhibition of aggregation: stronger effect = higher value; nuclei count: measured here: cell count, toxicity
[3] = inhibitors of E-selectin induction by TNFa, primary screen, imaging, HUVEC, immunofluorescence, MLSMR starter and 10KST1 sets (AID 487;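 active means visually confirmed hit in the image check and inhibition above 20%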;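 on inhibition: signal is fraction of cell area covered by stained E-selectin grains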;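 on nuclei count: 100% = median nuclei count of all wells on the same plate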); conditions: HUVEC TNFalpha-induced E-selectin immunofluorescence imaging, at 2 µM; inhibition: stronger effect = higher value; nuclei count: measured here: cell number, toxicity
[4] = biological target: Voltage-gated potassium channel subunit beta-2 (Rattus norvegicus) (UniProt P62483); assay: KvBeta enzyme negative modulators, primary screen, biochemical, NADPH fluorescence (AID 622;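 active means fluorescence slope higher than the sample average by over 3 SD, cut at about -0.22 in these data, passing the limit was not always enough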;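 further: slope of raw intensity against log time taken from 70 to 1610 s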); conditions: recombinant KvBeta, 4-cyanobenzaldehyde reduction, at 10 µM, stronger effect = higher value
[5] = biological target: Voltage-gated potassium channel subunit beta-2 (Rattus norvegicus) (UniProt P62483); assay: KvBeta positive modulators, primary screen, biochemical, NADPH fluorescence (AID 623;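 active means NADPH fluorescence slope more negative than the mean of all samples by about 3 SD, 99.7% confidence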;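 further: fluorescence intensity change per second fitted from 20 to 320 s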); conditions: Recombinant KvBeta, NADPH fluorescence decrease slope, 10 min; at 10 µM; stronger effect = lower value
[6] = biological target: Alpha-2C adrenergic receptor (Homo sapiens) (UniProt P18825); assay: modulators of alpha2C/GIRK thallium flux, primary screen, cell-based, HEK293 alpha2C/GIRK1/2 (AID 624;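 active means fluorescence slope after compound addition differing from the mean of all screened samples at 99.7% confidence, in either direction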;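 further: slope of fluorescence ratio to pre-addition baseline per second over 15 to 24 s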); conditions: thallium flux BTC fluorescence, at 10 µM, actives lie on both sides
[7] = inhibitors of Sendai virus-induced IRF3 signaling, primary screen, TLR/RLR signaling modifier project, cell-based, Sendai virus stimulus, luciferase, 10K MLSCN set (AID 602276;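 active means inhibition at or above 50% at 10 µM; inactive means inhibition below 50%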;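 further: firefly luciferase from ISG56 promoter only with Renilla not read in this screen; 0% = Sendai virus plus DMSO and 100% = medium plus DMSO without virus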); conditions: HEK293 RL24 IRF3 luciferase reporter, at 10 µM, stronger effect = higher value
[8] = inhibitors of poly I:C-induced TLR3 signaling, primary screen, cell-based, poly I:C stimulus, luciferase, 10K MLSCN set (AID 602277); conditions: HEK293-TLR3 RL24 IRF3 luciferase reporter, at 10 µM, stronger effect = higher value

Alpha-2C adrenergic receptor (Homo sapiens), sequence (P18825 whole entry, looked up): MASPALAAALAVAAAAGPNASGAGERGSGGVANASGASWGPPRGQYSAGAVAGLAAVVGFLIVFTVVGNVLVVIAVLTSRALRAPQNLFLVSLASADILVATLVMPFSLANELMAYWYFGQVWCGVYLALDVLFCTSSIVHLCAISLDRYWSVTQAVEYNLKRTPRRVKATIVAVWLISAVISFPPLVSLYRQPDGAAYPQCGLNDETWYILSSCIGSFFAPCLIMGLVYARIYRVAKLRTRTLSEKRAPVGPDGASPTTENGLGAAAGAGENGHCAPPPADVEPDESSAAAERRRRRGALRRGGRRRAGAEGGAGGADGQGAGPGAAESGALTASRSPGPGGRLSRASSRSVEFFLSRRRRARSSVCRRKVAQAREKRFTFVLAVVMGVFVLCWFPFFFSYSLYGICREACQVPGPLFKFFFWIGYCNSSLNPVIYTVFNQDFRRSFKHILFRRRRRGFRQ
Voltage-gated potassium channel subunit beta-2 (Rattus norvegicus), sequence (P62483 whole entry, looked up): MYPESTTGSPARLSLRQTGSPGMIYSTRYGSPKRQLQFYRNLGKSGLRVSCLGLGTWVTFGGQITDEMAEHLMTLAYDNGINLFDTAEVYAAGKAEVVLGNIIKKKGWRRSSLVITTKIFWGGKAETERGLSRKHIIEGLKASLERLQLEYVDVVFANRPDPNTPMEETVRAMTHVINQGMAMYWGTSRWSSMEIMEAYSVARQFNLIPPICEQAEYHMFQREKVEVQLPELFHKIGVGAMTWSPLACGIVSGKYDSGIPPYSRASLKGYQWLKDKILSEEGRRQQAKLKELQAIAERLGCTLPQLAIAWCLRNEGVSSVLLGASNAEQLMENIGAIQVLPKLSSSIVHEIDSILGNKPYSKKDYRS

Row | SMILES | cell count [1] | inhibition [1] | inhibition of aggregation [2] | nuclei count [2] [%] | inhibition [3] | nuclei count [3] [%] | fluorescence slope [4] | NADPH fluorescence slope [5] | slope [6] | inhibition [7] | inhibition [8]
1 | CCc1[nH]nc2c1C(c1cccc(OC(=O)N3CCOCC3)c1)C(C#N)=C(N)O2 (stereo not given) | 393 | -20.5% (inactive) | -8.9% (inactive) | 98.5 | 9.4% (inactive) | 87.2 | -0.563 (inactive) | -2e-05 (inactive) | 0.00573 (inactive) | 20.6% (inactive) | 22.7% (inactive)
2 | COc1ccc(C(=O)c2ccc(OC)c(N)c2)cc1N | 298 | -11.7% (inactive) | -64.9% (inactive) | 3.2 | -187% (inactive) | 111 | -0.465 (inactive) | -7.4e-05 (inactive) | 0.00541 (inactive) | 35% (inactive) | 27.2% (inactive)
3 | C/C(Cl)=C/Cn1c(SCc2ccc(Cl)cc2)nc2c1c(=O)[nH]c(=O)n2C | 551 | -9.4% (inactive) | 10.9% (inactive) | 108 | 15% (inactive) | 96.1 | -0.513 (inactive) | -2.3e-05 (inactive) | 0.00751 (inactive) | 4.08% (inactive) | 12% (inactive)
4 | COc1ccc(N2CCN(Cc3cc(=O)oc4cc(C)c(Cl)c(C)c34)CC2)cc1 | 604 | 0.3% (inactive) | 8.9% (inactive) | 104 | 19% (inactive) | 93.1 | -0.388 (inactive) | 1.5e-05 (inactive) | 0.00505 (inactive) | 17.9% (inactive) | 12% (inactive)
5 | Cc1ccc(S(=O)(=O)Nc2nc3ccccc3nc2NCc2ccco2)cc1 | 686 | 7.1% (inactive) | -2% (inactive) | 103 | -39.6% (inactive) | 110 | -0.376 (inactive) | 6.7e-06 (inactive) | 0.00699 (inactive) | -21.6% (inactive) | -121% (inactive)
6 | CC(C)Cn1c(CN2CCCCC2C)nc2c1c(=O)n(C)c(=O)n2C (stereo not given) | 693 | -10% (inactive) | 12.5% (inactive) | 93 | -25% (inactive) | 116 | -0.537 (inactive) | -1.5e-05 (inactive) | 0.00589 (inactive) | 2.69% (inactive) | 21.9% (inactive)
7 | CCOc1ccc(S(=O)(=O)N2CCN(C(=O)c3cccn3C)CC2)cc1 | 431 | 2% (inactive) | -7.2% (inactive) | 95.6 | -88.3% (inactive) | 105 | -0.502 (inactive) | -9e-06 (inactive) | 0.00499 (inactive) | 13.9% (inactive) | 19.3% (inactive)
8 | CCOC(=O)c1ccc2nc(C)c3c(c2c1)OC(C)C3 (stereo not given) | 308 | -13% (inactive) | 1.1% (inactive) | 94.2 | 9% (inactive) | 122 | -0.349 (inactive) | 1.7e-05 (inactive) | 0.00348 (inactive) | -5.44% (inactive) | 20.2% (inactive)
9 | CCOC(=O)CSc1nnc(-c2ccc(NS(=O)(=O)c3ccc(C)cc3)cc2)o1 | 813 | -6.7% (inactive) | -0.7% (inactive) | 98.9 | -37.7% (inactive) | 108 | -0.433 (inactive) | -4.4e-05 (inactive) | 0.00389 (inactive) | 8.31% (inactive) | 29.4% (inactive)
10 | COc1ccc(C(=O)N2CCN(C3CCC(c4ccccc4)CC3)CC2)cc1OC (stereo not given) | 420 | -1.3% (inactive) | 20.2% (inactive) | 88.1 | 43.2% (inactive) | 83.9 | -0.436 (inactive) | -5.4e-05 (inactive) | 0.00292 (inactive) | 7.44% (inactive) | 17.6% (inactive)
11 | Cn1c(SCc2c(F)cccc2Cl)nnc1-c1cccs1 | 662 | 9.6% (inactive) | -11.9% (inactive) | 25.4 | -9.9% (inactive) | 115 | -0.445 (inactive) | -2.8e-05 (inactive) | 0.00484 (inactive) | -93.7% (inactive) | -167% (inactive)
12 | Cn1c(=O)c(=O)n(C)c2cc(S(=O)(=O)N3CCN(c4cccc(C(F)(F)F)c4)CC3)ccc21 | 334 | -2.2% (inactive) | -18.8% (inactive) | 107 | -12.6% (inactive) | 104 | -0.354 (inactive) | 1.2e-05 (inactive) | 0.00616 (inactive) | 1.46% (inactive) | 13.1% (inactive)
13 | O=C(CCNS(=O)(=O)c1cccc2nsnc12)Nc1ccc2c(c1)OCCO2 | 565 | -17.9% (inactive) | -1.5% (inactive) | 120 | -28% (inactive) | 119 | -0.421 (inactive) | -0.00049 (inactive) | 0.00512 (inactive) | 19.3% (inactive) | 23.2% (inactive)
14 | Cc1ccc(Cn2c(=N)c(C(=O)NCc3ccco3)cc3c(=O)n4ccccc4nc32)cc1 | 491 | 1.5% (inactive) | -19.4% (inactive) | 95.7 | -83% (inactive) | 106 | -0.279 (inactive) | -5.9e-05 (inactive) | 0.00216 (inactive) | -2.87% (inactive) | 10.3% (inactive)
15 | CCOC(=O)C1CCN(c2cc(C)nc3cc(-c4cccc(F)c4)nn23)CC1 | 675 | -4.7% (inactive) | 12% (inactive) | 97.8 | -82.8% (inactive) | 99.1 | -0.35 (inactive) | -1.5e-05 (inactive) | 0.00523 (inactive) | -8.57% (inactive) | -12.2% (inactive)
16 | CCOc1ccc(NCc2nnc(SCC(=O)Nc3cc(C)on3)n2-c2ccccc2OC)cc1 | 325 | -9.3% (inactive) | -6.4% (inactive) | 101 | 41.6% (inactive) | 107 | -0.452 (inactive) | -2.8e-05 (inactive) | 0.00835 (inactive) | 20.4% (inactive) | 30.4% (inactive)
17 | Cc1ccc(-c2oc3ccccc3c(=O)c2O)cc1 | 559 | -12% (inactive) | -15.8% (inactive) | 15.8 | 2.6% (inactive) | 105 | -0.0172 (active) | -2.7e-06 (inactive) | 0.00718 (inactive) | -10.6% (inactive) | -26.8% (inactive)
18 | COc1ccc(S(=O)(=O)N2CCC(C(=O)NCc3ccco3)CC2)cc1 | 245 | -0.2% (inactive) | 1.8% (inactive) | 99.6 | -290% (inactive) | 114 | -0.418 (inactive) | -2.7e-05 (inactive) | 0.00415 (inactive) | 7.79% (inactive) | 9.56% (inactive)
19 | Cn1c(SCc2nc3ccccc3c(=O)[nH]2)nnc1-c1ccco1 | 748 | 0% (inactive) | 11.8% (inactive) | 104 | -141% (inactive) | 131 | -0.496 (inactive) | -6.5e-06 (inactive) | 0.00622 (inactive) | -0.0213% (inactive) | 25.9% (inactive)
20 | COC(=O)c1ccc(Cl)c(NC(C)=O)c1 | 367 | 1.8% (inactive) | -20.6% (inactive) | 110 | -48.4% (inactive) | 78.5 | -0.433 (inactive) | -4.1e-05 (inactive) | 0.00415 (inactive) | 4.64% (inactive) | 34.3% (inactive)
21 | Cc1csc(NC(=O)CCCSc2nc3ccccc3s2)n1 | 387 | 0.9% (inactive) | 0.5% (inactive) | 97.4 | -33.8% (inactive) | 110 | -0.594 (inactive) | -2.4e-05 (inactive) | 0.00267 (inactive) | 23.5% (inactive) | 26.7% (inactive)
22 | O=C(Cn1c(=O)sc2ccccc21)NCCOc1ccccc1F | 780 | -12% (inactive) | -3.1% (inactive) | 104 | 36.2% (inactive) | 108 | -0.514 (inactive) | -9e-06 (inactive) | 0.00676 (inactive) | 0.0246% (inactive) | 6.19% (inactive)
23 | CCCNc1nc(N2CCOCC2)nc(N2CCOCC2)n1 | 193 | -17.4% (inactive) | 23.8% (inactive) | 92.2 | 3.6% (inactive) | 91.7 | -0.498 (inactive) | -2.3e-05 (inactive) | 0.00617 (inactive) | -9.95% (inactive) | 18.9% (inactive)
24 | CCOc1ccc(C2CC(c3cccc(C)c3)n3ncnc3N2)cc1 (stereo not given) | 666 | 0.3% (inactive) | -18.7% (inactive) | 90.6 | -13.6% (inactive) | 109 | -0.622 (inactive) | 1.7e-06 (inactive) | 0.0075 (inactive) | -8.73% (inactive) | 10.7% (inactive)
25 | COc1ccc(N(C(=O)c2ccco2)C(C(=O)NC2CCCC2)c2ccc(N(C)C)cc2)cc1OC (stereo not given) | 596 | -18.8% (inactive) | -35.5% (inactive) | 116 | -96.5% (inactive) | 109 | -0.48 (inactive) | 3.2e-05 (inactive) | 0.00496 (inactive) | 3.23% (inactive) | 27.3% (inactive)
